The values below come from PubChem BioAssay (EPA / NIEHS).

Inconclusive results are not listed. The source made the active and inactive calls. How the source made its calls: active means hit-call score of the fitted dose curve at least 0.9, where 1 is the maximum; inconclusive means response in the unintended direction; inactive means score below 0.9.

Sequence of Androgen receptor (Homo sapiens) (P10275 whole entry, looked up, the tested form may be a part): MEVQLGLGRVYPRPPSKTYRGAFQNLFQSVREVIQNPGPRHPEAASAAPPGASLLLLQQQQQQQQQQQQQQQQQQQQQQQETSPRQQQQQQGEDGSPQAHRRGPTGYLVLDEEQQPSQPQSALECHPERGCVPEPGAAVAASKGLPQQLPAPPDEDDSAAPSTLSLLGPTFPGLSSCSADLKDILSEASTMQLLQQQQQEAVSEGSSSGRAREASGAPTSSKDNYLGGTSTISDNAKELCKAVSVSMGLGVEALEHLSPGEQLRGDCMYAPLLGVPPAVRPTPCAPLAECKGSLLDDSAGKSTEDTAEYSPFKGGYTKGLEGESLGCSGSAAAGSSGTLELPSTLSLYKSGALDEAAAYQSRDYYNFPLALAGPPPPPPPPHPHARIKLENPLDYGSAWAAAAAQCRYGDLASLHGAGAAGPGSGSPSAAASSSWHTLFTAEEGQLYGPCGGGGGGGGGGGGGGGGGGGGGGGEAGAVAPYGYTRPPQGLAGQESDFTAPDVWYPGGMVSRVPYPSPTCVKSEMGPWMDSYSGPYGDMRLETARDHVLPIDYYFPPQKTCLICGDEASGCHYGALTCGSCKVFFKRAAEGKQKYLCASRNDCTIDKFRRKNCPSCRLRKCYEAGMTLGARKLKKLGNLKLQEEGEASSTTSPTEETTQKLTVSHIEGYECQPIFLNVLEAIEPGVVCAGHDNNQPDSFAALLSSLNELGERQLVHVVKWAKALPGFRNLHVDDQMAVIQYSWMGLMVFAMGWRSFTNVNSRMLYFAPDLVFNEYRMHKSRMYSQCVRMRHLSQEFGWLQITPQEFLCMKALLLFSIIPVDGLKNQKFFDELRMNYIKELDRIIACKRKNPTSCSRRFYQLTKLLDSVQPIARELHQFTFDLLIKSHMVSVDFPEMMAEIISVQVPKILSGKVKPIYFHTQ

The experiment addresses Androgen receptor (Homo sapiens) (UniProt P10275). Kind of experiment: ATG_AR_TRANS: Attagene TRANS-FACTORIAL HepG2 Assay for human Androgen Receptor (AR) (AID 2282973). The note with it: HepG2 Attagene TRANS-FACTORIAL AR reporter transcription. A digest of the protocol: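 Transcriptional activity of an exogenous AR–Gal4 fusion read as GAL4-UAS reporter transcript levels in transfected human HepG2 cells after 24 h dosing. Detection via RT-PCR, 6-FAM labelling, HpaI digest and capillary electrophoresis; increase over DMSO baseline.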
As for `CCc1ccc(C(c2ccc(CC)cc2)C(Cl)Cl)cc1`, the molecule was classed as inactive.
The result for `CCCCCCCCCCCC[N+](C)(C)Cc1ccccc1` reads “inactive”.
With `COC(OC(C)=O)c1ccccc1` (centres undefined) the entry was “inactive”; with `Cc1ccc(C)c(O)c1C`, “inactive”; with `COCc1c(C(C)C)nc(C(C)C)c(/C=C/[C@@H](O)C[C@@H](O)CC(=O)O)c1-c1ccc(F)cc1`, “inactive”.
The result for `Clc1cc(Cl)c(-c2c(Cl)c(Cl)cc(Cl)c2Cl)cc1Cl` reads “inactive”; that for `C=CC(=O)OCCC(F)(F)C(F)(F)C(F)(F)C(F)(F)F`, “inactive”; that for `OCCNCc1ccccc1`, “inactive”.
As for `CC(CC=O)CCCC(C)(C)O` (centres undefined), the result was inactive.
The result for `CN(C)CCOc1ccc(/C(=C(/CCCl)c2ccccc2)c2ccccc2)cc1` reads “inactive”.
Regarding `CCc1cccc(C)c1N`, the molecule was classed as inactive.
With `Cc1c(C(=O)c2c[nH]n(C)c2=O)ccc(S(C)(=O)=O)c1C1=NOCC1` the entry was “inactive”; with `COc1cc(C(C)C)ccc1C`, “inactive”; with `O=[N+]([O-])c1ccccc1C(F)(F)F`, “inactive”.
The result for `C[Si]1(C)O[Si](C)(C)O[Si](C)(C)O1` reads “inactive”.
On to `OCC(F)(F)C(F)(F)C(F)(F)C(F)F`, for which the molecule was called inactive.
With `CC(=O)OC1CCCCC1C(C)(C)C` (centres undefined) the entry was “inactive”; with `CCCCCCCC(=O)OCCCCCC`, “inactive”; with `Oc1ccc(Cl)cc1Cc1cc(Cl)ccc1O`, “inactive”.
With `CC(c1cc2ccccc2s1)N(O)C(N)=O` (centres undefined) the entry was “inactive”; with `O=C(C=C(O)C(F)(F)F)C(F)(F)F`, “inactive”; with `O=C(Nc1ccc(Cl)cc1)Nc1ccc(Cl)c(Cl)c1`, “inactive”.
The result for `CCN(CC)c1ccc(C=O)cc1` reads “inactive”; that for `Cc1ccc(-c2cc(C(F)(F)F)nn2-c2ccc(S(N)(=O)=O)cc2)cc1`, “inactive”; that for `O=C1Cc2ccccc2N1c1c(Cl)cccc1Cl`, “inactive”.
On to `N#CCCOCCC#N`, for which the molecule was classed as inactive.
The result for `ON(Cc1ccccc1)Cc1ccccc1` reads “inactive”; that for `CN(C)CCOC(c1ccccc1)c1ccccc1`, “inactive”.
With `CC=CCO` the entry was “inactive”; with `FC(F)(F)C1(F)C(F)(F)C(F)(F)C(F)(F)C(F)(C(F)(F)F)C1(F)F` (centres undefined), “inactive”; with `Clc1sc(Cl)c(Cl)c1Cl`, “inactive”.
Regarding `O=C(O)C[C@H](O)C[C@H](O)/C=C/c1c(C2CC2)nc2ccccc2c1-c1ccc(F)cc1`, the molecule was classed as inactive.
Turning to `O=S(=O)(c1ccc(OCc2ccccc2)cc1)c1ccccc1O`, the result was inactive.
The result for `CCc1c(Br)c(Br)c(Br)c(Br)c1Br` reads “inactive”; that for `Cc1ccc(N(C)C)cc1`, “inactive”.
With `CCCCCCCCC(F)(F)C(F)(F)C(F)(F)C(F)(F)C(F)(F)C(F)(F)F` the entry was “inactive”; with `CC(C)(C)NC(N)=O`, “inactive”; with `CC1=CCC2C(C1)C2(C)C` (centres undefined), “inactive”.
With `CC(=O)C=O` the entry was “inactive”.
